The panel holds about 83,000 compounds, 20% with a hit somewhere; the sample as a whole holds those more often.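 Each cell line was grown in a 96-well plate and treated with one concentration of compound for 48 hours. Values below 10 were considered active.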 Calls of active or inactive are those of the source.
test system: UO-31 renal; assay: NCI-60 one-dose screen, 48 h (100 = growth as untreated, 0 = no growth, -100 = all killed); details: 10 µM unless noted
Experimental: Growth inhibition of the UO-31 human tumor cell line is measured as a screen for anti-cancer activity. Cells are grown in 96 well plates and exposed to the test compound for 48 hours. Compounds are tested at a single concentration, which is 10^-5 M for most compounds. The reported endpoint is percent growth (GI% or GIPRCNT), where numbers from 0 - 100% represent growth inhibition, and numbers from -100% - 0 represent cell death. For example, a value of 40 represents 60% growth inhibition. A value of 0 means no net growth occurred over the course of the experiment. A value of -40 indicates 40% of cells at the beginning of the experiment died by the end of the experiment. A value of -100 means all cells are dead at the end of the experiment.
NCI-60 Human Tumor Cell Lines Screen was performed using the standard one-dose NCI protocol, which is described in more detail at https://dtp.cancer.gov/discovery_development/nci-60/default.htm.
Compounds with GIPRCNT values below 10 were considered active. Activity score was based on GIPRCNT using the following formula: […]
Score is 0 for GIPRCNT values of 100 or above, 50 for GIPRCNT values of 0, and 100 for GIPRCNT values of -100.

Structure (SMILES) | growth
Nc1nc(-c2ccnc(Cl)c2)nn1-c1nc2ccccc2s1 | 87% (inactive)
COc1cc(CNCCCN2C(=O)c3ccc4c5c(ccc(c35)C2=O)C(=O)N(CCCNCc2cc(OC)c(OC)c(OC)c2)C4=O)cc(OC)c1OC | 4.39% (active)
CC(=O)Nc1ccccc1-c1n[nH]c(=O)[nH]c1=O | 79.1% (inactive)
COc1ccc(-c2c3c(N)c4c(nc3nc3c2c(C)nn3-c2ccccc2)CCCC4)cc1 | 68.9% (inactive)
Cc1ccc(S(=O)(=O)N2C/C(=C\c3cc(F)cc(F)c3)C(=O)/C(=C/c3cc(F)cc(F)c3)C2)cc1 | -90.5% (active)
Cc1cc(O)cc2c1[C@H]1CC[C@]3(C)[C@@H](O)CC[C@H]3[C@@H]1C=C2 | 98.4% (inactive)
COc1c(Cl)ccc2c(-c3nc4cc(Cl)c(F)cc4s3)cc(=O)oc12 | -88.8% (active)
O=C1CC2c3cc(-c4cc5ccccc5o4)ccc3CCN2C(=O)N1c1ccccc1 (stereo not given) | 58.8% (inactive)
Cc1c(C)n(CC(O)CNC2CCCCC2C)c2ccccc12 (stereo not given) | -87.5% (active)
CN1CCC(OC2c3ccccc3CCc3ccccc32)CC1 | 73.4% (inactive)
CCCCCCCC/C=C\CCCCCCCCOc1cccc(CC(=O)NCC[N+](C)(C)C)c1 | 92.6% (inactive)
O=C(N/N=C(\CS(=O)(=O)c1ccccc1)c1cc2cc(Br)ccc2oc1=O)c1ccccc1 | 94.4% (inactive)
CC(=O)Nc1ccc(Sc2ccc([N+](=O)[O-])o2)cc1 | 24.2% (inactive)
CC1SC(c2ccc(Cl)cc2)N(CCc2cccs2)C1=O (stereo not given) | 1.81% (active)
Cc1ccc(S(=O)(=O)c2ccc3[nH]c(=O)[nH]c(=O)c3c2)cc1 | 96.1% (inactive)
CCCCC(CCCC)(S(=O)(=O)CC)S(=O)(=O)CC | 84.6% (inactive)
CN1CCc2cccc3c2C1Cc1ccc(O)c(O)c1-3 (stereo not given) | 64.2% (inactive)
CCN1CCN(c2nc3ccccc3c3c(=O)c4cc(F)ccc4sc23)CC1 | 44% (inactive)
Cc1nc2cc(Nc3nc(Nc4ccc(F)cc4)nc(N4CCCC4)n3)ccc2n1Cc1ccccc1 | -68.7% (active)
COC(=O)c1c2c(c(C)[n+]([O-])c1C)C(=O)C=C(NCc1ccc(F)c(Cl)c1)C2=O | -49.5% (active)

Structure (SMILES) | growth
N#Cc1c(-c2cccc(F)c2)cc(-c2ccc(Br)s2)[nH]c1=O | 74.1% (inactive)
Oc1ccccc1/C=N/Nc1nc2ccccc2s1 | 19.7% (inactive)
COc1cc(/C=N/NC(=O)c2cnn3c2NC(c2ccccc2)C3)ccc1OC1CCCC1 (stereo not given) | 33.1% (inactive)
CCN(CC)c1ccc(/C=C(\C#N)c2cc3ccccc3[nH]2)cc1 | 81.1% (inactive)
C=CC(=O)N1CC2(CC(n3nc(-c4ccc(Oc5ccccc5)cc4)c4c(N)ncnc43)C2)C1 | 15.2% (inactive)
Clc1cccc(Cl)c1Nc1ccc2nnc(-c3ccncc3)n2n1 | 96.1% (inactive)
COc1ccc(/C=N/NC(=O)c2cnn3c2NC(c2ccccc2)C3)cc1OC1CCCC1 (stereo not given) | 80.1% (inactive)
Cc1ccccc1-n1nnc(C(=O)Nc2nc(-c3ccccc3)c(-c3ccccc3)s2)c1C | 86% [50 µM] (inactive)
COCCOC1=C(Cl)C(=O)c2ccccc2C1=O | -20.2% (active)
CN([N-]C(=O)CC(=O)[N-]N(C)C(=S)c1ccccc1)C(=S)c1ccccc1.[Cu+2] | -97.5% (active)
COc1cc(/C=C/C(=O)C2=C(/C=C/c3ccc(O)c(OC)c3)NC(=O)NC2c2ccc(O)c(OC)c2)ccc1O (stereo not given) | 84.4% (inactive)
Clc1ccc(C2=NN(c3ccccc3)[C@H](c3cn(-c4ccccc4)nc3-c3ccccc3)C2)cc1 | 94.8% (inactive)
COc1ccc(-n2c(SCc3cc(OC)c(OC)c(OC)c3)nc3ccc(C)cc3c2=O)c(OC)c1 | 18.2% (inactive)
CCOC(=O)c1cnn(CC(O)c2ccc(F)cc2)c1NC(=O)Nc1ccccc1F (stereo not given) | 71.5% (inactive)
COc1ccc(/C=C2\Oc3cc(C)c(Cl)cc3C2=O)cc1OC | 89.5% (inactive)
c1ccc2cc(Cn3c(-c4ccc5ccccc5c4)[n+](Cc4ccc5ccccc5c4)c4ccccc43)ccc2c1 | -77.1% (active)
C[C@H]1C(=O)C23CCC1C[C@@]21O[C@@H]2C(C)(C)C=CC(=O)C23COC1=O | 81.5% (inactive)
O=c1c2c(=NCCN3CCCC3)cc3c(=O)n(CCCN4CCOCC4)c(=O)c4ccc(c(O)n1CCCN1CCOCC1)c2c4-3 | 0.795% (active)
NC(=O)c1cc(I)ccc1NC(=O)COc1ccc(Cl)cc1Cl | 83.3% (inactive)
COc1cc(-c2nc(SC(C)C)nc(Nc3cccc(C)c3)c2C#N)cc(OC)c1OC | 84.8% (inactive)
